Measured values as given in PubChem BioAssay.
Calls of active or inactive are those of the source.

Key:
Albumin (Bos taurus) = Albumin (Bos taurus) (UniProt P02769); assay: bovine serum albumin binders on microarray, profiling panel, artefact control for SMM control protein annotation, biochemical, small-molecule microarray, Alexa647 label, 635/667 nm fluorescence (AID 1118); settings: BSA-A647 binding, fluorescence 635 nm, higher = more signal;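 also: score merges 667 nm emission intensity and signal-to-noise per printed compound spot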
[1] = small-molecule microarray binders of probe aXIP, primary screen, biochemical, NeuroSMM set, 635/667 nm fluorescence (AID 1119); settings: higher = more signal, called active from +8 up or from −8 down;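 also: probe is the protein aXip251-270 applied at 1 µg/mL to compound-printed slides; binding of probe to printed compounds measured as 667 nm fluorescence plus signal to noise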
[2] = small-molecule binders of probe aNOTCH3, primary screen, biochemical, small-molecule microarray, 635/667 nm fluorescence (AID 1120); settings: higher = more signal;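 also: probe is a biotin-tagged antibody raised against NOTCH3 rather than NOTCH3 protein; score merges spot fluorescence near 667 nm with spot signal to noise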
[3] = small-molecule binders of probe aNOTCH2, primary screen, biochemical, small-molecule microarray, 635/667 nm fluorescence (AID 1121); settings: higher = more signal;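 also: score merges feature fluorescence read at 667 nm with its signal to noise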
[4] = target: Carbonic anhydrase 2 (Homo sapiens) (UniProt P00918); assay: CAII small-molecule binders, profiling panel, biochemical, small-molecule microarray, Alexa647-labelled CAII (AID 1122); settings: CAII-A647 binding fluorescence, higher = more signal
[5] = COS7 lysate on small-molecule microarray, probe aHis, 635 nm (AID 1123); settings: COS7 cell lysate, fluorescence, higher = more signal;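 also: z-score combines 667nm fluorescence intensity with signal-to-noise per printed compound spot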
[6] = compound binding in COS7 lysate, probe aLAP1, primary screen, cell lysate, small-molecule microarray (AID 1124); settings: probe aLAP1, fluorescence, higher = more signal;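 also: lysate comes from COS7 cells expressing LAP1 and is applied at 0.3 µg/mL; score merges spot fluorescence near 667 nm with signal-to-noise over triplicate slides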
Sam68 (KHDRBS1) = assay: Sam68 small-molecule binders, primary screen, biochemical, small-molecule microarray, 635 nm fluorescence (AID 1125); settings: small-molecule microarray binding, higher = more signal;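 also: score merges 667 nm channel intensity with signal to noise over triplicate slides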
[7] = system: Chordin-like protein 2 (CHRDL2); assay: CHRDL2 small-molecule binders, primary screen, biochemical, small-molecule microarray, 635 nm fluorescence (AID 1126); settings: small-molecule microarray binding, fluorescence 635 nm; higher = more signal;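 also: printed compound slides probed with Chrdl2 protein at 4 µg/mL for 1 h at 4 C; score merges 667 nm emission intensity with signal to noise over three replicate slides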
[8] = target: Concanavalin-A (Canavalia ensiformis) (UniProt P02866); assay: ConA small-molecule binders, primary screen, artefact control for SMM control protein annotation, biochemical, small-molecule microarray, Alexa647 label, 635 nm (AID 1127); settings: ConA-A647 binding fluorescence, higher = more signal;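 also: z combines 667 nm emission intensity with signal-to-noise across three replicate slides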
[9] = anti-His antibody binders, primary screen, artefact control for SMM control protein annotation, biochemical, small-molecule microarray, 635 nm fluorescence (AID 1128); settings: anti-His Alexa647 antibody binding, higher = more signal;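 also: score merges feature fluorescence with signal-to-noise for each printed compound spot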
[10] = system: Human papillomavirus type 1a E7 protein (residues 1-88); assay: HPV1a E7 small-molecule binders, primary screen, biochemical, small-molecule microarray, residues 1-88, 635 nm (AID 1129); settings: small-molecule microarray binding, fluorescence 635 nm; higher = more signal
[11] = target: Focal adhesion kinase 1 (Homo sapiens) (UniProt Q05397); assay: small-molecule microarray binders of FAK, primary screen, biochemical, 635/667 nm fluorescence, BSA, DTT (AID 1130); settings: PTK2 binding, 635 nm fluorescence, higher = more signal;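 also: composite of spot emission at 667 nm and signal to noise over triplicate slides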
[12] = system: Fibrinogen (Alexa647-labelled); assay: fibrinogen binders on compound microarrays, profiling panel, artefact control for SMM control-protein annotation, biochemical, small-molecule microarray, 635/667 nm fluorescence (AID 1131); settings: fibrinogen-A647 binding fluorescence, higher = more signal;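 also: z-score merges 667 nm fluorescence with per-spot signal-to-noise over triplicate slides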
[13] = target: Follistatin (Homo sapiens) (UniProt P19883); assay: follistatin binders on small-molecule microarrays, primary screen, biochemical, small-molecule microarray, 635/667 nm fluorescence (AID 1132); settings: FST binding, 635 nm fluorescence, higher = more signal
[14] = target: Fibroblast growth factor 2 (Homo sapiens) (UniProt P09038); assay: FGF2 binders on small-molecule microarrays, primary screen, biochemical, small-molecule microarray, 635/667 nm fluorescence (AID 1133); settings: small-molecule microarray binding, FGF2, fluorescence 635/667; higher = more signal
[15] = mitochondrial membrane potential change in A549 cells, profiling panel, cell-based, JC-1 fluorescence, basal, 24 h, 100 nL (AID 1138); settings: higher = more signal;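 also: A549 lung adenocarcinoma cells under basal conditions with no added stimulus; test concentration not given here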
Lefty1 = Lefty1 binders on small-molecule microarrays, primary screen, biochemical, small-molecule microarray, 635/667 nm fluorescence (AID 1139); settings: small-molecule microarray binding, fluorescence 635/667; higher = more signal
[16] = system: wheat germ agglutinin (Triticum aestivum), Alexa647-labelled; assay: wheat germ agglutinin binders on compound microarrays, profiling panel, artefact control for SMM control-protein annotation, biochemical, small-molecule microarray, 635/667 nm fluorescence (AID 1140); settings: WGA-A647 binding, 635 nm fluorescence, higher = more signal;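 also: score merges 667 nm feature emission with signal to noise over triplicate slides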
[17] = target: Luciferin 4-monooxygenase (Photinus pyralis) (UniProt P08659); assay: firefly luciferase enzyme inhibitors, primary screen, biochemical, luminescence, purified enzyme, 2006 set (AID 1141); settings: SteadyGlo luminescence, 30 min, higher = more signal, called active from +8 up or from −8 down;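 also: cell-free assay with purified firefly luciferase at 100 ng per well in PBS; test concentration not given here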
Sequence of Luciferin 4-monooxygenase (Photinus pyralis) (P08659 whole entry, looked up): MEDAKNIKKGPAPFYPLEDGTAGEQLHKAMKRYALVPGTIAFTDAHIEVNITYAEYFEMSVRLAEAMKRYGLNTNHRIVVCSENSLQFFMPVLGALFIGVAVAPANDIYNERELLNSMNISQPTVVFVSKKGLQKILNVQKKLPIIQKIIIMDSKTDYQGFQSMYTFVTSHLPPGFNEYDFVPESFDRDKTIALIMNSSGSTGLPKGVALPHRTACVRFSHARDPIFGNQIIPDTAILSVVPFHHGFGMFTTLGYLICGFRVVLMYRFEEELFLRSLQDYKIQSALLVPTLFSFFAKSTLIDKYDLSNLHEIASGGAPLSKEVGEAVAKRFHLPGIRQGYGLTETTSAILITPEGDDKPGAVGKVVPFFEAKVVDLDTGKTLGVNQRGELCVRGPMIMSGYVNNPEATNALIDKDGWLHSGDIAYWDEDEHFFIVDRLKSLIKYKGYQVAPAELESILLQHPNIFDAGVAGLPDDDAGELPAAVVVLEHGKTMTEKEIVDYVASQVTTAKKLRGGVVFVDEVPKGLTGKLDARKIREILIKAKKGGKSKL

Sequence of Concanavalin-A (Canavalia ensiformis) (P02866 whole entry, looked up): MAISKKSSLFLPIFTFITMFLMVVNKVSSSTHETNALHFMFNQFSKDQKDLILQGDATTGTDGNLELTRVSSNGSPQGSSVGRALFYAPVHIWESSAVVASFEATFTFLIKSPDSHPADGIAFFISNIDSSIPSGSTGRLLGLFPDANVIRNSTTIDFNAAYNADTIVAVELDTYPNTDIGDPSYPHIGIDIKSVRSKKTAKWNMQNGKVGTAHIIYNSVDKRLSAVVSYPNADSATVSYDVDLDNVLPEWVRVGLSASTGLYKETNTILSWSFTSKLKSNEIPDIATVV
Sequence of Fibroblast growth factor 2 (Homo sapiens) (P09038 whole entry, looked up): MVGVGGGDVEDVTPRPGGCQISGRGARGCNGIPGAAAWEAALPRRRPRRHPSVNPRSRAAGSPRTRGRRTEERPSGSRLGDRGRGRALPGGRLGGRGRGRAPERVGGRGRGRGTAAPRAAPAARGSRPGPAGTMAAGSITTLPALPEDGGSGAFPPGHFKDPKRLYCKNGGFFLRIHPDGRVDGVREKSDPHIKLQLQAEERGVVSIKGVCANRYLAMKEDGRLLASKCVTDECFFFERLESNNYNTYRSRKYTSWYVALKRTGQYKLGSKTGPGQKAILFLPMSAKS
Sequence of Albumin (Bos taurus) (P02769 whole entry, looked up): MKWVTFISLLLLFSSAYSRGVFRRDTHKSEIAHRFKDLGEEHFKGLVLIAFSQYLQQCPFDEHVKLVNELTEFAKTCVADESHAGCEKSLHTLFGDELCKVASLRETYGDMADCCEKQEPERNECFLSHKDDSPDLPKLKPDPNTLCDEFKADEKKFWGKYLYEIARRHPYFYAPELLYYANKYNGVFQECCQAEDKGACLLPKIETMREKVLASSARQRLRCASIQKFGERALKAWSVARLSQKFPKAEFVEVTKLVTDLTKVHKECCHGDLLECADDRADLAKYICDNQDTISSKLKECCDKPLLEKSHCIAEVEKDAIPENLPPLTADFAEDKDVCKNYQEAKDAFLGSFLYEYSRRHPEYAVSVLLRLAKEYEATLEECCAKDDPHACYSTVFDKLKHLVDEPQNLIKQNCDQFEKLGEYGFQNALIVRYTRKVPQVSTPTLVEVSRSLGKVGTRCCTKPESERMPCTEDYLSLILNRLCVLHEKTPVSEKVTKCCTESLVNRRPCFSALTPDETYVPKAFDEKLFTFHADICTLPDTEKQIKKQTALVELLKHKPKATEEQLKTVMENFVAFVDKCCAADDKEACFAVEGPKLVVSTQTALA
Sequence of Follistatin (Homo sapiens) (P19883 whole entry, looked up): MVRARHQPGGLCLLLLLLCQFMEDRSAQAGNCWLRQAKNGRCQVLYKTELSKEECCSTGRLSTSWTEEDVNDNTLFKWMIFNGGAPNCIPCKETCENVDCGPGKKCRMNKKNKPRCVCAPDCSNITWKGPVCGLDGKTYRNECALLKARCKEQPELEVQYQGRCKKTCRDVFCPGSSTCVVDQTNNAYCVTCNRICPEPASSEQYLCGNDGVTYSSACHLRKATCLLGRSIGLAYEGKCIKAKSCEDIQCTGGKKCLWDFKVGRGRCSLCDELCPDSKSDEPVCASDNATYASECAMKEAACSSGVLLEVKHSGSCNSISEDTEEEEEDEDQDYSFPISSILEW
Sequence of Focal adhesion kinase 1 (Homo sapiens) (Q05397 whole entry, looked up): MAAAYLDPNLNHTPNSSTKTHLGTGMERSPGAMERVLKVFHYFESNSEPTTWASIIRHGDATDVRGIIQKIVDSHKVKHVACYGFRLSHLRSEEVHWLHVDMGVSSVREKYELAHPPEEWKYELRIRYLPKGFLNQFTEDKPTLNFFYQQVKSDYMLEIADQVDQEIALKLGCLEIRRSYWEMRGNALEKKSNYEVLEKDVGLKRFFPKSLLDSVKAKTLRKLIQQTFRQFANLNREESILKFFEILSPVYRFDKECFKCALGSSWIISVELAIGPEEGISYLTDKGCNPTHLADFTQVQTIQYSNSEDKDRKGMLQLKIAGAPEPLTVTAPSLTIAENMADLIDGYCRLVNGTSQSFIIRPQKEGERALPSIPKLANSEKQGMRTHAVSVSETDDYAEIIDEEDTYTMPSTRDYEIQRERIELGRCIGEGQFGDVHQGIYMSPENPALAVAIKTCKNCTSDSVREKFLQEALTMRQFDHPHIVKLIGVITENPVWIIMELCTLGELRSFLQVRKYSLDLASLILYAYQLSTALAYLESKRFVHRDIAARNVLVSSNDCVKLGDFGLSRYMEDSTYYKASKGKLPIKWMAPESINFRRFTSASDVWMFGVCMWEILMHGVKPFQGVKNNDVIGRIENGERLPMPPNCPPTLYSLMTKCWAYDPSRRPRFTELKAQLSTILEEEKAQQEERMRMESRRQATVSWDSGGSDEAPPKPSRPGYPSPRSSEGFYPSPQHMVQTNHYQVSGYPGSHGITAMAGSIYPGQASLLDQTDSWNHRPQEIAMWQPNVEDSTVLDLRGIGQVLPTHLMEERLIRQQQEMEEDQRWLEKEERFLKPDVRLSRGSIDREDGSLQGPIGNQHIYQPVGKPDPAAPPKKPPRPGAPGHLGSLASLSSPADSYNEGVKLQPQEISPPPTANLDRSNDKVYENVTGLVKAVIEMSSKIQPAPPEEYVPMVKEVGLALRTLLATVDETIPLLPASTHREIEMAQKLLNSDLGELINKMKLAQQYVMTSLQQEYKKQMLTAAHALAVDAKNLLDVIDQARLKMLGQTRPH

SMILES | composite z-score (Albumin (Bos taurus)) | composite Z-score [1] | composite z-score [2] | composite z-score [3] | composite z-score [4] | composite z-score [5] | composite z-score [6] | composite z-score (Sam68 (KHDRBS1)) | composite z-score [7] | composite z-score [8] | composite z-score [9] | composite z-score [10] | composite z-score [11] | composite z-score [12] | composite z-score [13] | composite z-score [14] | z-score [15] | composite z-score (Lefty1) | composite z-score [16] | z-score [17]
O=C1C[C@@](C(=O)NCc2ccccc2)(c2ccc([N+](=O)[O-])cc2)[C@@H](c2ccc(CO)cc2I)N1C1CCCCC1 | -0.13 | -0.0966 (inactive) | 0.446 | 0.202 | 0.448 | 1.15 | -0.0355 | 1.23 | 0.633 | 0.957 | 1.12 | 1.2 | 0.532 | 0.805 | 1.43 | 1.25 | -0.0219 | 0.721 | 0.411 | -1.2 (inactive)
C=C(CCCC)/C(=C/C[C@@H](OC(=O)c1ccncc1)c1ccccc1OCCO)c1cc(C(=O)OC)ccc1OC | 0.865 | -0.0662 (inactive) | 0.125 | -0.0317 | 0.616 | 1.28 | 0.902 | 1.25 | -0.0027 | -0.251 | 2.82 | 1.22 | 1.38 | 0.979 | 0.549 | 0.213 | 3.24 | 0.444 | 1 | -1.76 (inactive)
O=C(CS)NCCCCCNC(=O)[C@@H]1C[C@@H]2C(=O)N3CCC[C@H]3C(=O)N2[C@@H]1c1ccc(O)cc1 | -0.683 | 0.647 (inactive) | -0.0587 | -0.151 | 0.636 | 1.86 | 0.363 | 0.928 | -0.0012 | 1.15 | 3.22 | 1.12 | 0.0999 | -0.174 | 1.26 | 1.34 | 0.605 | -0.0581 | -0.339 | -1.59 (inactive)
CC(C)CN1C(=O)[C@@]2(Cc3ccccc31)c1ccccc1C(=O)N(Cc1ccccc1)[C@H]2c1ccc(CO)cc1 | 0.488 | 0.671 (inactive) | -0.197 | -0.138 | 0.441 | 0.179 | 0.254 | -1.72 | -1.03 | -0.616 | -0.966 | -1.28 | -0.457 | -0.492 | -1.72 | -0.776 | -0.204 | -0.78 | 0.145 | -0.336 (inactive)
COCCOC(=O)N1C(=O)[C@@]2(c3cc(C#CC4(O)CCCCCC4)ccc31)[C@H](C(=O)N1CCc3cc(OC)c(OC)cc3C1)[C@H]1C(=O)O[C@H](c3ccccc3)[C@H](c3ccccc3)N1[C@@H]2c1ccccc1OCCO | -0.499 | 0.141 (inactive) | 0.382 | 0.0521 | 0.435 | 0.29 | 0.221 | 1.29 | 1.02 | 1.17 | 1.07 | 1.17 | 0.32 | 0.608 | 1.36 | 1.48 | -0.651 | 1.28 | 0.859 | -1.72 (inactive)
CCCc1cc2c(n1Cc1ccc(OC)cc1)C(C)C1CN(C(=O)c3ccccc3)C(C)(C(=O)OC)C21 (stereo not given) | 1.08 | -0.41 (inactive) | 0.223 | 0.16 | 0.571 | 3.13 | 0.746 | 1.25 | -1.63 | 1.18 | 2.74 | 1.24 | 1.56 | 1.01 | 0.0092 | -1.19 | 0.788 | -0.515 | 1.47 | 0.062 (inactive)
COc1ccc([Si](C)(C)[C@@H]2[C@@H](CC(=O)N(CCO)Cc3ccccc3)O[C@]3(C(=O)N(Cc4ccc(N5CCOC5=O)cc4)c4ccccc43)[C@H]2C)cc1 | -0.697 | 0.516 (inactive) | -0.063 | -0.175 | 0.469 | 1.35 | -0.211 | 0.951 | 0.697 | 1.08 | 1.56 | 0.595 | 0.294 | 0.631 | 1.17 | 1.05 | -0.147 | 1.48 | 0.415 | -0.356 (inactive)
COC(=O)[C@@]1(Cc2ccccc2)[C@H]2c3cc(C(=O)N4CCCC4)n(CCO)c3C[C@H]2CN1C(=O)c1ccccc1 | 1.03 | 1.61 (inactive) | 1.37 | 0.853 | 0.841 | 2.35 | 1.41 | 1 | 0.443 | 0.886 | 0.931 | 0.992 | 0.747 | 0.488 | 0.961 | 0.0586 | 0.841 | -0.493 | 1.12 | 0.891 (inactive)
COc1cc2c(cc1OC)CN(C(=O)[C@@H]1[C@H]3C(=O)O[C@H](c4ccccc4)[C@H](c4ccccc4)N3[C@H](c3ccc(OCCO)cc3)[C@@]13C(=O)Nc1ccc(C#CCCO)cc13)CC2 | 0.379 | 1.29 (inactive) | 0.81 | -0.0669 | 0.428 | 2.92 | 0.364 | 1.3 | 0.703 | 1.02 | 1.23 | 1.23 | 0.237 | 0.956 | 1.36 | 0.999 | -1.37 | 1.08 | 1.27 | -0.418 (inactive)
COCCOC(=O)N1C(=O)[C@@]2(c3cc(C#CCCO)ccc31)[C@H](C(=O)N1CCc3cc(OC)c(OC)cc3C1)[C@H]1C(=O)O[C@H](c3ccccc3)[C@H](c3ccccc3)N1[C@@H]2c1ccc(OCCO)cc1 | 0.455 | 0.552 (inactive) | 0.19 | -0.147 | 0.476 | 1.54 | 0.765 | 1.3 | 0.956 | 1.09 | 0.768 | 1.08 | 0.148 | 0.786 | 1.27 | 1.29 | -0.236 | 1.11 | 0.774 | -2.83 (inactive)
